Laboratory results from PubChem BioAssay (NCATS).
Values without a mark were called inactive. Records with an inconclusive call do not appear. Active and inactive are the calls of the source. Unless noted, calls follow the shape of the dose curve; as a rule, active = well fitted curve in either direction with a large enough effect (not every such curve was filed as active); inconclusive = small, poorly fitted or top-dose-only effect, or another doubt; inactive = flat fitted curve, though single readings scatter.

What was measured:
[1] = molecular target: Lysosomal acid glucosylceramidase (Homo sapiens) (UniProt P04062); test: Glucocerebrosidase-p2 (AID 348; in the data active = potency below about 10 µM; also: potency is read from the fitted curve at half-maximal effect); conditions: purified GBA, blue fluorogenic substrate, 40 min
Lysosomal acid glucosylceramidase (Homo sapiens), sequence (P04062 whole entry, looked up): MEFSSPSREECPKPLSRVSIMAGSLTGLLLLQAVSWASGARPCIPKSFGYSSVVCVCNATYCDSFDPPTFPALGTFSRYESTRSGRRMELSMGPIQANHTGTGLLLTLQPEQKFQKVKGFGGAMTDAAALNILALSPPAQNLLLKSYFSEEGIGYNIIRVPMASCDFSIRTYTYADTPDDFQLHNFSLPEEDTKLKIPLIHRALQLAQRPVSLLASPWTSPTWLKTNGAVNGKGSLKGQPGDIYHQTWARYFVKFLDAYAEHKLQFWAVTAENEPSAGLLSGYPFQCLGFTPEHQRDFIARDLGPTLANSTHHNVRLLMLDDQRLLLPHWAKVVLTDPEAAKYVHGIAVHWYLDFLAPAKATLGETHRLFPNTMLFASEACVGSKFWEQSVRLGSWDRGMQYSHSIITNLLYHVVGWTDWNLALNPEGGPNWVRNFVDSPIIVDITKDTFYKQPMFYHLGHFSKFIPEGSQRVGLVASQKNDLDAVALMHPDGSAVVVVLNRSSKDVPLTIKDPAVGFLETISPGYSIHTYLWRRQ
In short: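 Normal human glucocerebrosidase (0.2 nM) with blue fluorogenic substrate (80 uM final) in citrate/phosphate pH 5.9 with 10mM sodium taurocholate, 0.01% tween-20; 40 min RT, NaOH/glycine stop; fluorescence Ex 365/Em 440; AC50 from a titration from 0.6 nM upwards.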

[2] = AP1 Signaling Pathway (AID 357); conditions: ME-180 AP-1-bla reporter, EGF-induced, beta-lactamase ratio, 5 h; at 7.69 µM (top of the series) unless noted;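 also: ME-180 reporter cells stimulated with EGF at its EC50 level; % is scaled to controls: 0 for no effect and ±100 for the full control effect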
In short: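 Read-out was the 460nm/530nm emission ratio (excitation 405nm) after CCF4 loading for 2.5 hours at room temperature. Cells carried an AP-1-driven beta-lactamase reporter, were stimulated with EC50 EGF plus compound for 5 hours, and AC50 values came from titrations.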

[3] = NFAT Signaling Pathway (AID 444); conditions: Jurkat NFAT-bla M1, carbachol, beta-lactamase ratio, 5 h; at 7.69 µM (top of the series) unless noted;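 also: carbachol stimulus at about its EC50 of 1 µM final; % is scaled to controls: 0 for no effect and ±100 for the full control effect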
In short: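 Jurkat cells carrying an NFAT-driven β-lactamase reporter and co-transfected muscarinic M1 receptor were treated with compound plus carbachol (1 uM final, an EC50 level) for 5 h at 37 °C. CCF4 loading followed for 1 h at RT; 460/530 nm ratio gave %activity.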

[4] = Stat Signaling Pathway (AID 446); conditions: ME-180 SIE beta-lactamase reporter, IL-6 stimulated, 5 h; at 7.69 µM (top of the series) unless noted;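 also: ME-180 cervical cancer cells given 40 pM IL-6 alongside compound; SIE-controlled beta-lactamase reporter measured as 460/530 nm FRET emission ratio; % is scaled to controls: 0 for no effect and ±100 for the full control effect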
In short: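 Compound effects on IL-6-induced STAT reporter activity were measured in ME-180 cells. After overnight culture, cells were co-treated with 40 pM IL-6 for 5 hrs before beta-lactamase substrate loading at room temperature.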

[5] = molecular target: Glucocorticoid receptor (Homo sapiens) (UniProt P04150); test: GR-GFP Redistribution (AID 450;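 active = compounds whose dose series gives a full or clear partial fitted curve of increased nuclear translocation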; also: potency is read from the fitted curve at half-maximal effect); conditions: U2OS GR-GFP nuclear translocation, laser cytometry, 2 h
Glucocorticoid receptor (Homo sapiens), sequence (P04150 whole entry, looked up, the tested form may be a part): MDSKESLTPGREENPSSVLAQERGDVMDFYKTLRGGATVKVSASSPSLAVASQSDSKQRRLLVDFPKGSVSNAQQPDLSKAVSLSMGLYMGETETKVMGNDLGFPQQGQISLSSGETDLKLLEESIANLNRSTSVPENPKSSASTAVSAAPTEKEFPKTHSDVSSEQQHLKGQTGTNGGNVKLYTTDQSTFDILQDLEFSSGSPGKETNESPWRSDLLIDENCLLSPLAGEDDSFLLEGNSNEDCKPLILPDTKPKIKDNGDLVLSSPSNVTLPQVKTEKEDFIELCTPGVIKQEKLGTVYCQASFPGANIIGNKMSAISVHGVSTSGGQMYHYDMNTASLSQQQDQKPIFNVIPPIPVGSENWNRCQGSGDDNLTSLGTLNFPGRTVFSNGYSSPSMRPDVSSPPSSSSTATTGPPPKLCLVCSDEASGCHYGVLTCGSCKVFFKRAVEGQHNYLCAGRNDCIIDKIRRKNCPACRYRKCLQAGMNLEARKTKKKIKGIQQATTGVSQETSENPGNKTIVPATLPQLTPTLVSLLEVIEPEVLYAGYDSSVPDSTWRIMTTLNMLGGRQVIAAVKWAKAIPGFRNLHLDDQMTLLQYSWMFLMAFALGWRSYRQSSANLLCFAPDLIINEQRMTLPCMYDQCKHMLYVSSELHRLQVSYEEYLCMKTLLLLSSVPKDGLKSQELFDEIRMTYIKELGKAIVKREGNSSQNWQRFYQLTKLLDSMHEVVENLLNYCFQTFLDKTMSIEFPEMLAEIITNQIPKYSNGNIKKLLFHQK

[6] = molecular target: Glucocorticoid receptor (Homo sapiens) (UniProt P04150); test: GR-EFC Redistribution (AID 451; calls by dose curve; also: potency is read from the fitted curve at half-maximal effect); conditions: CHO-K1 GR-EFC translocation, beta-gal luminescence, 2 h
In short: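 CHO-K1 cells stably expressing nuclear-localized β-gal enzyme acceptor and GR fused C-terminally to the enzyme donor fragment; ligand-driven nuclear translocation restores β-gal by complementation. Compounds titrated up to 46 uM final, 2 h at 37 °C; luminescence read.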

[7] = molecular target: Mitogen-activated protein kinase 10 (Mus musculus) (UniProt Q61831); test: JNK3 AlphaScreen Assay (AID 530); conditions: JNK3 lysate, c-Jun phosphorylation; series mostly up to 11.4 µM;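 also: kinase came from lysate of stimulated human HepG2 cells; signal reports phosphorylation of biotinylated GST-cJun 1-79 at Ser73 with 10 µM ATP; % is scaled to controls: 0 for no effect and ±100 for the full control effect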
In short: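 Biotinylated GST-cJun(1-79) served as substrate for JNK3 in HepG2 lysates stimulated with IL-1beta and TNF-alpha. ATP was 10 uM final, pH 7.6. Ser73 phosphorylation was quantified by AlphaScreen (680 nm excitation).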

[8] = molecular target: 3',5'-cyclic-AMP phosphodiesterase 4B (Homo sapiens) (UniProt Q07343); test: qHTS Assay for Inhibitors of PDE-IV (AID 607; active = well fitted activation curve with a large enough effect in the main read-out, with a control signal flat, not every such curve was filed as active; also: % of control where 0% means no effect); conditions: HEK293 ACTOne CNG channel cells, membrane potential fluorescence; series mostly up to 22.9 µM
3',5'-cyclic-AMP phosphodiesterase 4B (Homo sapiens), sequence (Q07343 whole entry, looked up): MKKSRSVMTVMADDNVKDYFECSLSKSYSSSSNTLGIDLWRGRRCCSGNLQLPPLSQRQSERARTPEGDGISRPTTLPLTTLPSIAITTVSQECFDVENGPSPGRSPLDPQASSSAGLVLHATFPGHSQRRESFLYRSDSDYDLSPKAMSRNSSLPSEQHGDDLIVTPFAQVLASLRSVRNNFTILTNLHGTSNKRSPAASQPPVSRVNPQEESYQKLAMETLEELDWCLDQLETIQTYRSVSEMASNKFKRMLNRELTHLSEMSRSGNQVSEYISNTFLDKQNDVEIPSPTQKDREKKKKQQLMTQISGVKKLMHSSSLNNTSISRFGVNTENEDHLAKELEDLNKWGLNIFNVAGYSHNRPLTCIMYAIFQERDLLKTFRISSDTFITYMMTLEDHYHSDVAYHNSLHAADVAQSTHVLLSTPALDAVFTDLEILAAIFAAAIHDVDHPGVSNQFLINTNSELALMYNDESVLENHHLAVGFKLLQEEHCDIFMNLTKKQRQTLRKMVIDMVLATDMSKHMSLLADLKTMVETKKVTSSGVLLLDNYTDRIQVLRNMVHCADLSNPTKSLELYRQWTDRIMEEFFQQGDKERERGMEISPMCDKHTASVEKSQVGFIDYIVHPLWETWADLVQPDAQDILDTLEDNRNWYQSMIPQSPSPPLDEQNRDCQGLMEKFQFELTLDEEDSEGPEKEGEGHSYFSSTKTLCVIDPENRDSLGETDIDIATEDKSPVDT
In short: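 ACTOne HEK293 cells carry a modified cAMP-gated CNG channel and express endogenous PDE4; plated 1000 cells/well, compounds up to 22.9 uM final. Membrane-potential dye fluorescence (ex 535/em 590) was read; parental cells received 10 uM forskolin + 100 uM RO 20-1724.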

[9] = molecular target: Cytochrome P450 2D6 (Homo sapiens) (UniProt P10635); test: qHTS Assay for Inhibitors and Substrates of Cytochrome P450 2D6 (AID 891; active = well fitted curve in the direction sought with a large enough effect; an effect the other way counts as inactive or inconclusive; also: nearly all actives have a fitted effect of over 60% in size; also: potency is read from the fitted curve at half-maximal effect); conditions: recombinant CYP2D6, luciferin-ME EGE luminescence; series mostly up to 11.4 µM
Cytochrome P450 2D6 (Homo sapiens), sequence (P10635 whole entry, looked up): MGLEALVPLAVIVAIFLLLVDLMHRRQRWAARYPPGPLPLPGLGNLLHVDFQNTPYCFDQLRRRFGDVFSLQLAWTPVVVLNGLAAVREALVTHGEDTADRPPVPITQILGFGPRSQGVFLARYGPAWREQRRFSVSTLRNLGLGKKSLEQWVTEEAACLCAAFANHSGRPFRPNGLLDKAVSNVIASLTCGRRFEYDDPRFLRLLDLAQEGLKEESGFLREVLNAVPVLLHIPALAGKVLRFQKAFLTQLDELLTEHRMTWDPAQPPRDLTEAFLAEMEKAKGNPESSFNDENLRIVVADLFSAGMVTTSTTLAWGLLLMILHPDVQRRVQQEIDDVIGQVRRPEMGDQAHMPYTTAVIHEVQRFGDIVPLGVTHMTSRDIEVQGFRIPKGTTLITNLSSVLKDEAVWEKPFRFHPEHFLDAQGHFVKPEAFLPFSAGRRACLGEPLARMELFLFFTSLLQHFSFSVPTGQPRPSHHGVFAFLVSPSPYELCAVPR
In short: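 Luminescent read-out of luciferin formed by 5 nM human CYP2D6 demethylating 30 uM Luciferin-ME EGE (Km level) over 60 min at room temperature after NADPH regeneration addition. Data normalized to full inhibition by 1.43 uM quinidine.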

[10] = molecular target: Cytochrome P450 3A4 (Homo sapiens) (UniProt P08684); test: qHTS Assay for Inhibitors and Substrates of Cytochrome P450 3A4 (AID 884; active = well fitted curve in the direction sought with a large enough effect; an effect the other way counts as inactive or inconclusive; also: potency is read from the fitted curve at half-maximal effect; nearly all actives have a fitted effect of over 50% in size); conditions: recombinant CYP3A4, Luciferin-PPXE luminescence; series mostly up to 57.1 µM
Cytochrome P450 3A4 (Homo sapiens), sequence (P08684 whole entry, looked up): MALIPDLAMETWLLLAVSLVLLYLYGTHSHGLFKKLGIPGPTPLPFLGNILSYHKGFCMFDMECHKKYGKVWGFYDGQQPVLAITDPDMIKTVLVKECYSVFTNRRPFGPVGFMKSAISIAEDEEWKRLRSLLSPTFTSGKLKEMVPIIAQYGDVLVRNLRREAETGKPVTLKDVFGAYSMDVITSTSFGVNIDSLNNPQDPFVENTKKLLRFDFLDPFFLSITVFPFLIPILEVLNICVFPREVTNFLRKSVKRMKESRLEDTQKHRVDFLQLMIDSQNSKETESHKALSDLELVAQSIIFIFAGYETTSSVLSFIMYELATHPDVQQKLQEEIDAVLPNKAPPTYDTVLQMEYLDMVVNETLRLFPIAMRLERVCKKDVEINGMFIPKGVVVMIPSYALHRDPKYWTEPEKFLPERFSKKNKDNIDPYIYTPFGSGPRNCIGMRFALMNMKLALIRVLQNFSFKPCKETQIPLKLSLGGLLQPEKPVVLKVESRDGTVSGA
In short: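 Luminescent readout of luciferin produced by CYP3A4 (20 nM) dealkylation of Luciferin-PPXE, 25 uM (its KM). NADPH-driven reaction ran 60 min at RT after 10 min compound preincubation; data scaled to 57 uM ketoconazole as 100% inhibition.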

[11] = molecular target: Cytochrome P450 3A4 (Homo sapiens) (UniProt P08684); test: qHTS Assay for Activators of Cytochrome P450 3A4 (AID 885; active = well fitted curve in the direction sought with a large enough effect; an effect the other way counts as inactive or inconclusive; also: nearly all actives have a fitted effect of over 65% in size); conditions: recombinant CYP3A4, Luciferin-PPXE luminescence, 60 min; series mostly up to 11.4 µM
In short: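 CYP3A4 activity: Luciferin-PPXE O-dealkylation, 25uM substrate, 200mM KPO4, RT throughout. Read-out is luciferase luminescence; higher values reflect activation.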

[12] = molecular target: Cytochrome P450 2C9 (Homo sapiens) (UniProt P11712); test: qHTS Assay for Inhibitors and Substrates of Cytochrome P450 2C9 (AID 883; active = well fitted curve in the direction sought with a large enough effect; an effect the other way counts as inactive or inconclusive; also: nearly all actives have a fitted effect of over 60% in size; also: potency is read from the fitted curve at half-maximal effect); conditions: recombinant CYP2C9, luciferin-H luminescence, 60 min; series mostly up to 11.4 µM
Cytochrome P450 2C9 (Homo sapiens), sequence (P11712 whole entry, looked up): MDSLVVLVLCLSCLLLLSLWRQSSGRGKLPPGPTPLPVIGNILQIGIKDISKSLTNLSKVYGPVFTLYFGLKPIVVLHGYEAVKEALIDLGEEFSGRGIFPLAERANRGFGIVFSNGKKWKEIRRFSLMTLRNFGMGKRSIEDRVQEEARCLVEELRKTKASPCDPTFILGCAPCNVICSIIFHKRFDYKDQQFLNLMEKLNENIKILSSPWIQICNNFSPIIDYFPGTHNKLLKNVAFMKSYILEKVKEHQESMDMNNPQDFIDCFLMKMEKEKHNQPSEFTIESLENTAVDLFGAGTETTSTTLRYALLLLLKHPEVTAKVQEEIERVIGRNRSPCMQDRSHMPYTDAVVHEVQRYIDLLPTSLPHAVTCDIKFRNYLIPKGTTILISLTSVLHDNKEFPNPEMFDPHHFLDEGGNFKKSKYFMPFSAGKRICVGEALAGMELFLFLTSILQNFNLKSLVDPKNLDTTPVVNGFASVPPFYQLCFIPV
In short: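 Human CYP2C9 (10nM) hydroxylated Luciferin-H (100uM, at its KM) to luciferin in 25mM KPO4. Compound was preincubated 10 min at 37C, then NADPH regeneration started a 60 min reaction at 37C. Luminescence was read after detection reagent, normalized to 57uM sulphaphenazole.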

[13] = molecular target: Cytochrome P450 2C19 (Homo sapiens) (UniProt P33261); test: qHTS Assay for Inhibitors and Substrates of Cytochrome P450 2C19 (AID 899; active = well fitted curve in the direction sought with a large enough effect; an effect the other way counts as inactive or inconclusive; also: nearly all actives have a fitted effect of over 60% in size; also: potency is read from the fitted curve at half-maximal effect); conditions: recombinant CYP2C19, luciferin-H EGE luminescence; series mostly up to 11.4 µM
Cytochrome P450 2C19 (Homo sapiens), sequence (P33261 whole entry, looked up): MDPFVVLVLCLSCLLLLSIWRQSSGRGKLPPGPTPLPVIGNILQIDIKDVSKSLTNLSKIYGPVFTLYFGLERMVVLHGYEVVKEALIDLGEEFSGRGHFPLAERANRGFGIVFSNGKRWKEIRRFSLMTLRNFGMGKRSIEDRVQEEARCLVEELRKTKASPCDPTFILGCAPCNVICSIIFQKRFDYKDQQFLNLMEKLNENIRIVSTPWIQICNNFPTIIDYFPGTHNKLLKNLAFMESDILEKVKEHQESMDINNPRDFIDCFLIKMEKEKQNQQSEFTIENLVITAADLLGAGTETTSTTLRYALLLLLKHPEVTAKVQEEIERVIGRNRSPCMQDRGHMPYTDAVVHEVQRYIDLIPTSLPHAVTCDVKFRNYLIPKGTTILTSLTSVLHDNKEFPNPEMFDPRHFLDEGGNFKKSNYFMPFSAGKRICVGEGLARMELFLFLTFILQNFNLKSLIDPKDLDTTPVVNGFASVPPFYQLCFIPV
In short: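 Human CYP2C19 (5nM) with Luciferin-H EGE at 10uM (its KM) in 50mM KPO4 was preincubated with compound for 10 min at 37C. NADPH regeneration started a 60 min 37C reaction. Luciferin was read by luminescence, normalized to 57uM ketoconazole.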

[14] = qHTS Assay for Identification of Small Molecule Agonists for Hypoxia Response Element Signaling Pathway (AID 914; active = well fitted activation curve with a large enough effect in the signal ratio, with a control signal flat, not every such curve was filed as active; the % refers to the signal ratio; also: % of control where 0% means no effect); conditions: ME-180 (cervical carcinoma) HRE-bla reporter, beta-lactamase ratio, CoCl2, 17 h; activation: stronger effect = higher value
In short: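 HRE-bla ME-180 cells, overnight plating in Opti-MEM with 0.5% dialyzed FBS; cpd titration + EC50 CoCl2, 17 h, 37 degrees Celsius; CCF4 2.5 h RT; 460/530 nm ratio; AC50.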

Structure (SMILES) | Potency [1] [µM] | activity change, negative = inhibition [2] [%] | activity change, negative = inhibition [3] [%] | activity, negative = inhibition [4] [%] | Potency [5] [µM] | Potency [6] [µM] | Potency [7] | Potency [8] | Potency [9] | Potency [10] | Potency [11] | Potency [12] | Potency [13] | activation [14] [%]
NC[C@@H](O)CSCc1ccc(Cl)cc1 | > 11.4 | -2.84 | 21.3 | 0.417 | > 46 | > 9.22 | inactive | inactive | 3.16 µM (active) | – | – | – | – | –
COc1cc(NCC[C@@H]2CCCCN2)c2ncccc2c1 | > 11.4 | 28.5 | -23.9 | 13.7 | > 46 | > 9.22 | inactive | inactive | – | – | – | – | – | –
NS(=O)(=O)c1cc(C(=O)O)c(Cl)c([N+](=O)[O-])c1Cl | > 11.4 | 10.9 | 18.5 | 13.1 | > 46 | > 9.22 | inactive | inactive | inactive | – | – | – | – | –
COCCn1c(=O)c(-c2cc(F)cc(F)c2)nc2cnc(Oc3ccc(OC)cc3)nc21 | > 11.4 | -11.1 | 0.515 | -2.08 | > 9.22 | > 46 | inactive | inactive | – | 3.16 µM (active) | inactive | – | – | –
O=C1c2cccc([N+](=O)[O-])c2C(=O)N1c1ncn[nH]1 | > 11.4 | -5.78 | 7.45 | 4.03 | > 46 | > 9.22 | inactive | inactive | – | – | inactive | inactive | inactive | –
CN(C)CCCSc1nc2ccccc2[nH]1 | > 11.4 | -0.00775 | -10.2 | 3.11 | > 46 | > 9.22 | inactive | inactive | – | – | – | – | – | –
CC(=O)n1c(COS(C)(=O)=O)nc2ccccc21 | > 11.4 | -2.19 | 8.51 | -1.19 | > 46 | > 9.22 | inactive | inactive | – | – | inactive | – | – | –
COc1ccc(C=Nc2c(O)ccc3ccccc23)cc1OC | > 11.4 | -0.822 | 9.83 | -1.67 | > 46 | > 9.22 | inactive | inactive | – | – | inactive | – | – | –
NNC(=O)CCSc1ccccc1 | > 11.4 | 7.31 | 10.9 | -4.96 | > 46 | > 9.22 | inactive | inactive | – | 3.98 µM (active) | inactive | – | 3.98 µM (active) | –
O=C(O)[C@@H]1[C@@H]2O[C@H]([C@@H](Br)[C@H]2Br)[C@H]1C(=O)O | > 11.4 | 7.44 | 2.42 | -2.12 | > 46 | > 9.22 | inactive | inactive | – | – | – | – | – | –
S[C@@H]1CCCN(Cc2ccccc2)C1 | > 11.4 | 1.2 | -16.1 | 2.98 | > 46 | > 9.22 | inactive | inactive | 0.794 µM (active) | – | inactive | – | 3.16 µM (active) | –
[N-]=[N+]=N[C@@H]1[C@H](O)[C@H](CO)O[C@@H]1n1cnc2c(N)ncnc21 | > 11.4 | -7.07 | 9.28 | -12.3 | > 46 | > 9.22 | inactive | inactive | – | – | – | – | – | –
CN(C)CN1CSC(=S)N(CN(C)C)C1 | > 11.4 | -2.13 | 1.69 | 0.0184 | > 46 | > 9.22 | inactive | inactive | – | – | – | 3.16 µM (active) | 3.16 µM (active) | –
CCO[P@]1(=O)OC[C@@H]2O[C@H](n3cnc4c(N)ncnc43)[C@H](O)[C@@H]2O1 | > 11.4 | -10.8 | 4.19 | -5.06 | > 46 | > 9.22 | inactive | inactive | – | – | – | – | – | 10.2
